The text below walks through data of PubChem BioAssay.

A number with no mark means an inactive call. For some of these results: Entries with a potency or affinity are not part of this list. Activity calls are given as the source filed them. Unless noted, no rule for the calls is given here.

A short description of assay [1]: antimalarial activity against Dd2 strain (AID 2302;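 active = growth inhibition above 50% at the single 2 µM test dose, taken to imply half-maximal potency below 2 µM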;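 also: 0% = DMSO untreated growth and 100% = chloroquine plus artemisinin killed control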). The settings on record: P. falciparum Dd2 in RBCs, LDH growth readout, 72 h; at 2 µM; hits give high values.
Assay [2] can be described thus: HepG2 cytotoxicity, primary screen, cytotoxicity control for P. falciparum antimalarial project, cell-based, ATP luminescence (AID 2303;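 active = inhibition above 50%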;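 also: 0% = DMSO wells and 100% = digitonin-killed cells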). The settings on record: HepG2 viability, 24-48 h, at 10 µM, hits give high values.
For assay [3], the target named is L-lactate dehydrogenase (Plasmodium falciparum (isolate CDC / Honduras)) (UniProt Q27743). The assay is described as follows: PfLDH activity inhibition – cell lysate, 3D7 strain, counter-screen for P. falciparum growth inhibition project (AID 2304).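 Also: 0% = vehicle and 100% = reference inhibitor.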 The settings on record: P. falciparum 3D7 crude extract, LDH APAD/NBT absorbance; at 2 µM; hits give high values. (A counterscreen serves to expose hits that act by an unwanted route or on another target.)
L-lactate dehydrogenase (Plasmodium falciparum (isolate CDC / Honduras)), sequence (Q27743 whole entry, looked up): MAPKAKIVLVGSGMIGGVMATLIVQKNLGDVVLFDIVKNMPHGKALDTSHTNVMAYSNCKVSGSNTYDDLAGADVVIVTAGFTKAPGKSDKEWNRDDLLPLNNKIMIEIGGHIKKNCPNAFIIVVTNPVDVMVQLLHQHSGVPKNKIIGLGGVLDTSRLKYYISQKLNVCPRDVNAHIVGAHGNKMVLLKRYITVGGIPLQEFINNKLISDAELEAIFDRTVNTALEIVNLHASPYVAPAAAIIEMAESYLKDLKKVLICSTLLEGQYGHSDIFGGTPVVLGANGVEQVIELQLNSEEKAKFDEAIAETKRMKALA

The nature of assay [4]: inhibition of 3D7 malaria parasite growth – strain 3D7 (AID 2306).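 Also: 0% = DMSO wells and 100% = chloroquine plus artemisinin control wells.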 The settings on record: P. falciparum 3D7 erythrocytic growth, LDH absorbance, 72 h; at 2 µM; hits give high values.
The target in assay [5] is Calcium-dependent protein kinase 1 (Plasmodium falciparum (isolate 3D7)) (UniProt P62344). The assay is described as follows: PfCDPK1 kinase inhibitors, biochemical, TCAMS library (AID 1159585; cut-off not given, nearly all actives have IC50 up to about 0.98 µM;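 also: inhibitors leave more ATP so luminescence rises with inhibition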). The settings on record: recombinant PfCDPK1, Kinase-Glo ATP depletion luminescence. A general note: Kinase-Glo measures the ATP left after a reaction by luminescence.
Calcium-dependent protein kinase 1 (Plasmodium falciparum (isolate 3D7)), sequence (P62344 whole entry, looked up): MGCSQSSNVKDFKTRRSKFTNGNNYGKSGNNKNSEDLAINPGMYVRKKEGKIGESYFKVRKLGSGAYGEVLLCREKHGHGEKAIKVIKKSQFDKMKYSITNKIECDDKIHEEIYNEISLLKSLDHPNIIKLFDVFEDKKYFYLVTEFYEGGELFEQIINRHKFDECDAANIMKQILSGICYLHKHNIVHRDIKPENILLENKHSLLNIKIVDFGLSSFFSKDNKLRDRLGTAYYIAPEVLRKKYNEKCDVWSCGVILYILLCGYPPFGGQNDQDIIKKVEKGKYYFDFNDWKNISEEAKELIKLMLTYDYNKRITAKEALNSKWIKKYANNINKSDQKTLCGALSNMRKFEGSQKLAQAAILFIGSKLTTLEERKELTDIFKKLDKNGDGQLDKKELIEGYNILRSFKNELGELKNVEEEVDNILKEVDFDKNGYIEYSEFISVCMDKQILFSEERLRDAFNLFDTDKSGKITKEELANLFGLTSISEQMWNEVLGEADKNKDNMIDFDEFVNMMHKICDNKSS
Assay [6] concerns the target Plasmodium falciparum protein kinase 6 (PK6, PF3D7_1337100) (UniProt Q8IDW1). Description: PfPK6 kinase inhibitors, biochemical, TCAMS library (AID 1159586). The settings on record: recombinant PfPK6, Kinase-Glo ATP depletion luminescence.
For assay [7], the target named is Protein kinase 7 (PK7), Plasmodium falciparum 3D7 (PF3D7_0213400) (UniProt Q7YTF7). The assay is described as follows: inhibition of Plasmodium PK7 catalytic activity – biochemical, TCAMS antimalarial set, Kinase-Glo luminescence (AID 1159587). The settings on record: recombinant PfPK7, Kinase-Glo ATP depletion luminescence.
Protein kinase 7 (PK7), Plasmodium falciparum 3D7 (PF3D7_0213400), sequence (Q7YTF7 1-343): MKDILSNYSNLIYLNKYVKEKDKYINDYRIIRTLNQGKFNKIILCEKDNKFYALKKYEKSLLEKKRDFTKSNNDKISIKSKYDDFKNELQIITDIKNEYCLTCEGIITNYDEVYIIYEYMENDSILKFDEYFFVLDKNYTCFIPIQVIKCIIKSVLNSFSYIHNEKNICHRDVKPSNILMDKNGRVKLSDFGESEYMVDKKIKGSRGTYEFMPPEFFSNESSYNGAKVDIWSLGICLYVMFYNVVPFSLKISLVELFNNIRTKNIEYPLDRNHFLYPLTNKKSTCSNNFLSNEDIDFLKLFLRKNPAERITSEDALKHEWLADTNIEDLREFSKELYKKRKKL
Assay [8] deals with Calcium-dependent protein kinase 4 (Plasmodium falciparum (isolate 3D7)) (UniProt Q8IBS5). The assay is described as follows: PfCDPK4 kinase inhibitors, biochemical, TCAMS library (AID 1159588; cut-off not given, nearly all actives have IC50 up to about 0.91 µM). The following applies: recombinant PfCDPK4, Kinase-Glo ATP depletion luminescence.
Calcium-dependent protein kinase 4 (Plasmodium falciparum (isolate 3D7)), sequence (Q8IBS5 whole entry, looked up): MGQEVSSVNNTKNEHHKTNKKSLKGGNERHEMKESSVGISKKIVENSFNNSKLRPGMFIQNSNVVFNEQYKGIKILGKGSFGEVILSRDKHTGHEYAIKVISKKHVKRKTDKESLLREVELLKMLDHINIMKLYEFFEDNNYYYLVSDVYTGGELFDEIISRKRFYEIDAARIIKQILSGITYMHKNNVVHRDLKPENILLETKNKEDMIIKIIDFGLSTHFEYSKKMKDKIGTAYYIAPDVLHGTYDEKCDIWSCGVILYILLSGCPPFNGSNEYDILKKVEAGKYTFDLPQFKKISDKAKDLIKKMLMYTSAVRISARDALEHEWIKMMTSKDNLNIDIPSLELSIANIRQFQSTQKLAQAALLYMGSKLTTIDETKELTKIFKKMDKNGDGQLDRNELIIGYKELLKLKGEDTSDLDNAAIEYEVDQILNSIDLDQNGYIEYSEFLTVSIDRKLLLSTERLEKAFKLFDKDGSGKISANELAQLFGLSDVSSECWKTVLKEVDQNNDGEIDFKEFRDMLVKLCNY

Broadly, the inhibition is the drop in the measured response relative to a control, in per cent.

Plasmodium falciparum protein kinase 6 (PK6, PF3D7_1337100), sequence (Q8IDW1 1-305): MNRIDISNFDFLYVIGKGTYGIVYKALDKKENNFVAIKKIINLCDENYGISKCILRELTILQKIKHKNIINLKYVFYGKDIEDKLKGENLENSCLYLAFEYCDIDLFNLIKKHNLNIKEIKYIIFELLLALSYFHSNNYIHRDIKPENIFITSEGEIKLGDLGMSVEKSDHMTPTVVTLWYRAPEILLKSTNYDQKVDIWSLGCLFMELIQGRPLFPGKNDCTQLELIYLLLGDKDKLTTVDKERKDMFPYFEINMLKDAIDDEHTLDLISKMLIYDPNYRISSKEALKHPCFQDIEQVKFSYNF

For the compound `COc1cccc(-c2nn(C)c3sc(C(=O)NCCN(C)Cc4ccccc4)cc23)c1`, the growth inhibition in assay [1] was 26%; in assay [4], 92% (active). Also, the inhibition in assay [2] was 21%; in assay [3], -3%. Further, the outcome in assay [5], in assay [6], in assay [7] and in assay [8] was inactive.
With `CCCCC(=O)Nc1nc2ccc([N+](=O)[O-])cc2s1`, the growth inhibition in assay [1] was 69% (active); in assay [4], 91% (active). For the same compound, the inhibition is 9% in assay [2] and -5% in assay [3]. Also, the result in assay [5], in assay [6], in assay [7] and in assay [8] was inactive.
As for `CN(C)CCNC(=O)c1ccc(-c2cnc3ccc(NCc4ccc(Cl)c(Cl)c4)nn23)cc1`, the growth inhibition in assay [1] and in assay [4] was 98% (active) each time. Further, the inhibition in assay [2] was 60% (active); in assay [3], -5%. The outcome in assay [5], in assay [6], in assay [7] and in assay [8] was inactive.
Regarding `CCCCOC(=O)C1=C(C)NC2=C(C(=O)CC(c3ccc(OC)c(OC)c3)C2)C1c1ccc(O)cc1` (stereo not given), the growth inhibition in assay [1] is 75% (active); in assay [4], 90% (active). For the same compound, the inhibition was -6% in assay [2] and 2% in assay [3]. For the same compound, the result in assay [5], in assay [6], in assay [7] and in assay [8] was inactive.
Turning to `O=C1c2ccc([N+](=O)[O-])cc2C(=O)N1c1ccc2[nH]ncc2c1`, the growth inhibition was -1% in assay [1] and 87% (active) in assay [4]. The inhibition was 11% in assay [2] and -1% in assay [3]. Moreover, the outcome in assay [5], in assay [6], in assay [7] and in assay [8] was inactive.
Turning to `CC(=O)Nc1cccc(CNCc2ccc(-c3cnc(N4CCCC(c5ccccc5)C4)nc3)cc2)c1` (stereo not given), the growth inhibition is 22% in assay [1] and 84% (active) in assay [4]. Moreover, the figures for the inhibition in assay [2] and in assay [3] were 16% and 3%, respectively. Also, the outcome in assay [5], in assay [6], in assay [7] and in assay [8] was inactive.
Take `CNS(=O)(=O)c1ccc2c(c1)nc(C1CCN(CC3CCC(NC(=O)/C=C/c4ccc(Cl)c(Cl)c4)CC3)CC1)n2C` (stereo not given): the growth inhibition in assay [1] is 96% (active); in assay [4], 102% (active). In addition, the inhibition in assay [2] was 5%; in assay [3] it was -2%. Besides, the result in assay [5], in assay [6], in assay [7] and in assay [8] was inactive.
For the compound `Cc1ccc(-c2cc(C(=O)Nc3ccc(S(=O)(=O)N4CCCC(C)C4)cc3)[nH]n2)c(O)c1` (stereo not given), the growth inhibition was 99% (active) in assay [1] and 102% (active) in assay [4]. For the same compound, the inhibition in assay [2] is 32%; in assay [3] it was -4%. The outcome in assay [5], in assay [6], in assay [7] and in assay [8] was inactive.
As to `C/C(=C\C(=O)NC1CC1)c1ccccc1OCc1ccccc1`, the growth inhibition in assay [1] was 1%; in assay [4], 90% (active). Also, the inhibition in assay [2] is 3%; in assay [3], -1%. The outcome in assay [5], in assay [6], in assay [7] and in assay [8] was inactive.
As to `Cc1cccc2[nH]c(-c3ccc(-c4cccc(NC(=O)Nc5ccsc5)c4)cc3)nc12`, the growth inhibition in assay [1] was 24%; in assay [4] it was 101% (active). In addition, the inhibition in assay [2] was 24%; in assay [3], 8%. Moreover, the result in assay [5], in assay [6], in assay [7] and in assay [8] was inactive.
Consider `CCN(CC)CCN(Cc1ccc(-c2ccc(C(F)(F)F)cc2)cc1)C(=O)Cn1cc(CCCc2cccc(F)c2F)c(=O)c2ccccc21`, for which the growth inhibition in assay [1] is 20%; in assay [4] it was 89% (active). The inhibition was 13% in assay [2] and -4% in assay [3]. Besides, the result in assay [5], in assay [6], in assay [7] and in assay [8] was inactive.
For `O=C(NC1CCN(Cc2ccccc2)CC1)c1ccc(-c2nc3cc(Cl)c(Cl)cc3[nH]2)s1`, the growth inhibition in assay [1] was 99% (active); in assay [4] it was 103% (active). The results for the inhibition in assay [2] and in assay [3] were 17% and -1%, respectively. For the same compound, the outcome in assay [5], in assay [6], in assay [7] and in assay [8] was inactive.
As to `Clc1ccc(-c2csc3ncnc(Cl)c23)cc1`, the growth inhibition in assay [1] was 95% (active); in assay [4], 94% (active). Further, the inhibition was -3% in assay [2] and -6% in assay [3]. Moreover, the result in assay [5], in assay [6], in assay [7] and in assay [8] was inactive.
Consider `Cc1[nH]c(C)c(-c2ccc(OCc3cc(F)cc(F)c3)nc2)c(=O)c1Cl`, for which the growth inhibition in assay [1] and in assay [4] was 97% (active) each time. The inhibition in assay [2] is 20%; in assay [3], -6%. Besides, the outcome in assay [5], in assay [6], in assay [7] and in assay [8] was inactive.
For the compound `CCN(CCCN1CCCCC1)c1cc(C)nc(Nc2cccc(C(F)(F)F)c2C)n1`, the growth inhibition is 37% in assay [1] and 99% (active) in assay [4]. The figures for the inhibition in assay [2] and in assay [3] were 57% (active) and -2%, respectively. In addition, the result in assay [5], in assay [6], in assay [7] and in assay [8] was inactive.
Turning to `c1ccc(Oc2ccc(Nc3ccnc4cc(-c5ccc(CN6CCNCC6)o5)ccc34)cc2)nc1`, the growth inhibition in assay [1] was 99% (active); in assay [4], 100% (active). In addition, the results for the inhibition in assay [2] and in assay [3] were 7% and -1%, respectively. The outcome in assay [5], in assay [6], in assay [7] and in assay [8] was inactive.
For `O=C(N[C@@H](CC1CCCCC1)C(=O)NCCN1CCOCC1)c1ccc(O)c(-c2ccc(Cl)c(Cl)c2)c1`, the results for the growth inhibition in assay [1] and in assay [4] were 99% (active) and 97% (active), respectively. For the same compound, the inhibition in assay [2] is -3%; in assay [3], 3%. For the same compound, the result in assay [5], in assay [6], in assay [7] and in assay [8] was inactive.
Take `COc1ccc(NC(=O)Nc2cccc(-c3ccc(-c4nc5ccc(C(F)(F)F)cc5[nH]4)cc3)c2)cc1`: the growth inhibition is 29% in assay [1] and 101% (active) in assay [4]. The inhibition in assay [2] was 46%; in assay [3], 6%. For the same compound, the outcome in assay [5], in assay [6], in assay [7] and in assay [8] was inactive.
On to `O=C(NC1CCC(N2CCCC(OCc3ccccc3)C2)CC1)c1cc2ccccc2[nH]1` (stereo not given), for which the growth inhibition in assay [1] was 11%; in assay [4], 94% (active). The inhibition in assay [2] is 38%; in assay [3] it was -1%. The outcome in assay [5], in assay [6], in assay [7] and in assay [8] was inactive.
Turning to `Cc1onc(-c2ccccc2)c1-c1nc(NCCC(c2ccccc2)c2ccccc2)no1`, the growth inhibition in assay [1] was 78% (active); in assay [4], 100% (active). Besides, the inhibition in assay [2] is -4%; in assay [3], -7%. The outcome in assay [5], in assay [6], in assay [7] and in assay [8] was inactive.
